# From PubChem BioAssay AID2322 (Broad Institute, 2010)
# In all, about 27,000 compounds went through this assay and about 120 (0.44%) were called active. The sample holds actives, similar compounds and a random draw of the others, so the mix is not that of the screen. Values without a mark were called inactive. Rule as the data show it: active = inhibition above about 20%; inconclusive = no clear call, values can overlap the other calls; inactive = below that.
# Biological target: Serine/threonine-protein kinase 33 (Homo sapiens) (UniProt Q9BYT3)
# Assay: STK33 kinase inhibitors, primary screen, biochemical, luminescence, ADP-Glo, MBP substrate (AID 2322)
# Conditions: at 12.5 µM, active compounds read high
# Chain of Serine/threonine-protein kinase 33 (Homo sapiens) (Q9BYT3 whole entry, looked up): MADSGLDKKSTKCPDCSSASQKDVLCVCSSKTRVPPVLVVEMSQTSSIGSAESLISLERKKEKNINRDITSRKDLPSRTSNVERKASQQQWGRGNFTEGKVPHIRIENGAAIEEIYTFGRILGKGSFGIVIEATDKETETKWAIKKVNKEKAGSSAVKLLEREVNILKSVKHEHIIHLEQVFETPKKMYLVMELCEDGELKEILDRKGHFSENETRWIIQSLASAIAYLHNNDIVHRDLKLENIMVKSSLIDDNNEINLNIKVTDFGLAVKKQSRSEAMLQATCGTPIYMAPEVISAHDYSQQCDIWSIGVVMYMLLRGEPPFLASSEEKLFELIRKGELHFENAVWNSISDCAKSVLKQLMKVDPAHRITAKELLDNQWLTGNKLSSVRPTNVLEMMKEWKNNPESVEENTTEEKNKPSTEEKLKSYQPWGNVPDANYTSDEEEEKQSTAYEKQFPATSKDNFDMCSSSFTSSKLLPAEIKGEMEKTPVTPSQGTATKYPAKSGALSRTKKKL
row,Compound,inhibition
1,C=CCn1c2ccccc2c2nnc(SCC(=O)N3c4ccccc4Sc4ccccc43)nc21,-0.993%
2,COc1cc(OC)c(C2=NOC(C(=O)Nc3cccnc3)C2)cc1Cl (configuration not stated),-2.64%
3,CCCn1c2ccccc2c2nnc(SCC(=O)Nc3cccc4ccccc34)nc21,0.6%
4,O=C(CCn1nc(-c2ccc(Cl)cc2)c2ccccc2c1=O)Nc1cccc(C(F)(F)F)c1,0.989%
5,O=C(c1cc([N+](=O)[O-])ccc1NCc1cccnc1)N1CCOCC1,0.472%
6,C[C@H](CO)N1C[C@H](C)[C@H](CN(C)C)Oc2ncc(/C=C/c3ccccc3)cc2C1=O,-3.66%
7,C[C@H](CO)N1C[C@H](C)[C@H](CN(C)S(C)(=O)=O)Oc2ncc(C#CCN(C)C)cc2C1=O,3.31%
8,O=C(NCCCn1ccnc1)c1cc2c(s1)CCCC2,-4.73%
9,CCn1c(SCC(=O)Nc2cc(Cl)ccc2OC)nnc1-c1ccc(Br)cc1,1.48%
10,O=C(O)CCCC(=O)Nc1ccc(F)cc1,-2.71%
11,CCn1c(SCC(=O)c2ccc(OC)cc2)nnc1-c1ccc(Cl)cc1Cl,-3.02%
12,CC1(C)CC[C@]2(C(=O)O)CC[C@]3(C)C(=CCC4[C@@]5(C)CC[C@H](OC6O[C@H](CO)[C@@H](O)[C@H](O[C@@H]7O[C@H](CO)[C@@H](O)[C@H](O)[C@H]7O)[C@H]6O)C(C)(C)C5CC[C@]43C)[C@@H]2C1 (some centres not stated),-3.3%
13,N#Cc1c(NC(=O)C2CC(Cl)=CCC2C(=O)O)sc2c1CCC2 (configuration not stated),-3.84%
14,CCOc1c(S(=O)(=O)NCc2cccnc2)ccc(Cl)c1Cl,3.15%
15,O=C(CSc1nnc(-c2ccccc2)n1-c1ccc(Cl)cc1)Nc1ccc(Cl)cc1,-3.34%
16,CC(C)S(=O)(=O)NCC1CCN(Cc2cccc(OCCO)c2)CC1,-4.57%
17,Cc1ccc([N+](=O)[O-])cc1NC(=O)CSc1nnc(-c2ccncc2)n1C,-0.493%
18,O=C(COc1ccc2ccccc2c1Br)NCCN1CCOCC1,0.329%
19,Cc1ccc2nc(-c3ccc(Cl)c(NC(=O)COc4ccc(Br)cc4)c3)oc2c1,0.49%

row,Compound,inhibition
1,CN1CCN(S(=O)(=O)c2ccc(NC(=O)C3CC=CCC3C(=O)O)cc2)CC1 (configuration not stated),-6.02%
2,O=C(Oc1ccccc1)c1cccc(COC(=O)c2cc3ccccc3oc2=O)c1,-1.52%
3,Nc1cc(N)nc(SCC(=O)c2ccc(Br)cc2)n1,1.93%
4,O=C(CCn1nc(-c2ccccc2)c2ccccc2c1=O)Nc1cccc(Br)c1,8.57%
5,O=C(CSc1nnc(-c2ccncc2)n1-c1ccccc1)Nc1ccc(OC(F)(F)F)cc1,1.66%
6,COc1ccc(S(=O)(=O)Nc2ccc3c(c2)C(=O)N([C@H](C)CO)C[C@H](C)[C@@H](CN(C)Cc2ccc(-c4ccccc4)cc2)O3)cc1,2.44%
7,CS(=O)(=O)CCC(C(=O)N1CCOCC1)N1C(=O)c2ccc(Br)cc2C1=O (configuration not stated),-0.215%
8,CC(C)=CCCC(C)(O)C(O)Cc1cc(C(=O)O)cc(CC=C(C)C)c1O (configuration not stated),-4.79%
9,Cc1cc(Cl)ccc1NC(=O)CN(c1ccc(Cl)c(Cl)c1)S(C)(=O)=O,-1.61%
10,C[C@@H]1CN([C@H](C)CO)C(=O)Cc2cc(NC(=O)Nc3ccc4c(c3)OCO4)ccc2O[C@@H]1CN(C)C(=O)Nc1ccccc1,0.707%
11,C[C@H](CO)N1C[C@H](C)[C@H](CN(C)S(=O)(=O)c2ccccc2)Oc2ccc(NC(=O)Cn3cnnn3)cc2C1=O,1.24%
12,COc1cc(Cl)c(C)cc1NC(=O)CSc1nnnn1-c1ccccc1,-5.72%
13,Cc1ccc(-c2nnc(SCC(=O)Nc3ccccc3OC(F)F)o2)cc1,2.8%
14,O=C(c1ccc(NCc2cccnc2)c([N+](=O)[O-])c1)N1CCCCC1,2.99%
15,O=C(CC(NC1CCCC1)C(=O)O)Nc1cccc(Cl)c1 (configuration not stated),-4.61%
16,Cc1noc(C)c1S(=O)(=O)Nc1ccc2c(c1)CC(=O)N([C@H](C)CO)C[C@@H](C)[C@@H](CN(C)Cc1ccc(C(=O)O)cc1)O2,0.587%
17,COc1c(O)cc2oc(-c3ccc(O)c(O)c3)cc(=O)c2c1O,39.8% (active)
18,O=[N+]([O-])c1ccccc1-c1ccc(CN2CCN3CCCC3C2C2CCCCC2)o1 (configuration not stated),-1.45%
19,COc1ccc(C(C)=O)cc1CSc1nnc(-c2ccc(Br)cc2)n1-c1ccccc1,-0.65%

row,Compound,inhibition
1,COC(=O)Nc1ccc(S(=O)(=O)N2CCCC(C(=O)Nc3ccc(N(C)C)cc3)C2)cc1 (configuration not stated),-2.4%
2,COc1ccc(N2C(=O)CC(SCC(=O)Nc3ccccc3F)C2=O)cc1 (configuration not stated),0.679%
3,Cc1ccc(-n2c(SCC(=O)Nc3ccc(F)c(F)c3)nnc2-c2cnccn2)cc1,-2.72%
4,O=S(=O)(c1ccc(F)cc1)c1nc(-c2ccccc2Cl)oc1NCc1ccco1,4.44%
5,COc1ccc(Cl)cc1N(CC(=O)Nc1ccc(Br)c(Cl)c1)S(C)(=O)=O,1.17%
6,O=[N+]([O-])c1cccc(NC(=S)Nc2nn(Cc3ccc(Cl)cc3Cl)cc2Cl)c1,1%
7,C[C@@H]1CN([C@H](C)CO)C(=O)c2cc(NC(=O)Nc3ccc4c(c3)OCO4)ccc2O[C@H]1CN(C)Cc1ccc(-c2ccccc2)cc1,0.655%
8,COc1ccc(N(CC(=O)Nc2cc(C)ccc2OC)S(C)(=O)=O)cc1Cl,-2.26%
9,O=C(CCn1nc(-c2ccc(Cl)cc2)c2ccccc2c1=O)Nc1ccc(Br)cc1,-3.22%
10,COC(=O)c1c(NC(=S)Nc2ccc(OC)cc2[N+](=O)[O-])sc2c1CCC(C)C2 (configuration not stated),-1.18%
11,COc1ccc(NC(=O)CN2CCN(S(=O)(=O)c3ccc4ccccc4c3)CC2)cc1,-0.51%
12,COc1cccc(NC(=O)N(C)C[C@@H]2OCc3cn(nn3)CCCC(=O)N([C@@H](C)CO)C[C@H]2C)c1,-4.73%
13,COc1ccc(NC(=O)CSc2nncc3ccccc23)c([N+](=O)[O-])c1,-3.11%
14,CCOc1ccc(NC(=O)CSc2nccc(C)n2)cc1,-0.939%
15,CCC(O)c1ccc2c(=O)c(-c3ccccc3F)coc2c1 (configuration not stated),1.14%
16,O=C(COc1ccc2oc3c(c2c1)CCCC3)Nc1cccnc1,-2.38%
17,COC(=O)c1c(-c2cccnc2)csc1NC(=O)c1cc(-c2ccc(C)o2)nc2ccccc12,9.69%
18,Cc1ccc(-c2nc3cc(NC(=O)COc4ccc([N+](=O)[O-])cc4)ccc3o2)cc1C,0.362%
19,Nc1ccc2c3c(cccc13)C(=O)NC2=O,28.5% (active)
